Bioassay records (PubChem)
Compounds with a hit are over-represented: about 3.6% of the library has one in this group of screens.
LGR2 inh = Drosophila LGR2 receptor signaling inhibition; HEK293 LGR2, CRE-luciferase, bursicon-stimulated, 4 h; inhibition, % at 9.99 µM; 380,000 compounds, 0.35% hits; AID 720647;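 active = drop in luminescence signal, shown as inhibition above about 50% in the replicate tests, limit read from the data, passing the limit was not always enough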;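 also: agonist challenge used bursicon conditioned medium at about half maximal strength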
HSF1 activator = increases HSF-1 driven luciferase reporter signal; NIH3T3-HGL HSF-1 luciferase reporter, MG132, 8 h; 100% = twice DMSO control signal; 300,000 compounds, 1.7% hits; activation, % at 9 µM;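 active = mean replicate activation of at least 50% with a set share of replicates each reaching 50%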;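 also: 0% = median of the neutral control wells and 100% = twice that signal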
HSF1 inh = HSF1 inhibition. 300,000 compounds, 0.77% hits. activity change, negative = inhibition, % at 7.5 µM (by protocol). NIH3T3-HGL HSE-luciferase, MG132-induced, luminescence 8 h; active compounds read low;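 active = more than half of replicate wells show activity change below -50%, luminescence cut by over half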;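 also: luciferase reports HSF-1 transcriptional activity via heat shock element; 0% = median of DMSO wells and -100% = zero luminescence signal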
TROY signal inh = blocks TROY-dependent signaling in reporter cells; inhibition, % at 10 µM; 360,000 compounds, 0.98% hits; Q293 LMP1-TROYcd NF-kB luciferase reporter, 4 h; AID 1347056;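 active = compounds whose plate-normalised and pattern-corrected inhibition of the luciferase reporter signal at the single screening dose is 50% or more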
TWEAK Fn14 block = inhibitors of TWEAK-Fn14 interaction signaling; TWEAK-stimulated Fn14 reporter cells, luciferase luminescence, 8 h; inhibition, % at 10 µM; 360,000 compounds, 2% hits; AID 1159606; in the data active = inhibition above about 50%
LMP1 NFkB inh = inhibitors of Epstein-Barr LMP1-induced NF-kappaB reporter | LMP1-induced NF-kappaB luciferase reporter cells, luminescence | inhibition, % at 12.5 µM | 350,000 compounds, 0.69% hits | AID 504558; in the data active = inhibition above about 41%;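 also: 0% = neutral control wells and 100% = reference inhibitor control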
The depositor's hits bear a star; ? = inconclusive; . = no result shown; ! = a repeat was not active.

SMILES	LGR2 inh	HSF1 activator	HSF1 inh	TROY signal inh	TWEAK Fn14 block	LMP1 NFkB inh
COc1cc(Cl)cc(C(c2c(C(=O)O)[nH]c3ccccc23)c2c(C(=O)O)[nH]c3ccccc23)c1O	-10.2	7.6	1.9	14.4	-3.6	48.4*
Cc1cccc(N2C(=O)CS/C2=N\NC(=O)c2cccnc2)c1C	-7.8	15.1	5.0	-9.0	-23.2	-4.3
C=CCn1c(=O)c2ccccc2n2c(SCC(=O)Nc3sc(C(=O)N(CC)CC)c(C)c3C(=O)OCC)nnc12	5.3	12.8	5.1	-1.6	-20.1	5.6
COCC(=O)Nc1ccc2c(c1)C(=O)N(C)C[C@@H](OC)[C@@H](C)CN(C(=O)c1cnccn1)[C@H](C)CO2	-3.0	.	.	.	.	.
Cc1ccc(N(CC2=NCCN2)c2cccc(O)c2)cc1	-16.3	-74.6	-71.8*!	-3.5	4.9	10.4
O=c1/c(=C/c2ccccc2)sc2nnc(-c3cccs3)n12	-7.5	64.5*	26.7	3.6	-2.7	.
O=C(C[C@H]1C=C[C@H](NC(=O)C2CC2)[C@H](CO)O1)NCCc1cscn1	-2.3	.	.	.	.	.
COc1ccc(/C=C2\SC(=S)N(CCC(=O)Nc3ccccc3C(=O)O)C2=O)cc1	12.6	-1.8	-2.6	49.8	23.6	34.4
Cc1cc(O)c(C(C)C)cc1NC(=O)Nc1ccc([N+](=O)[O-])cc1	.	.	.	-27.2	4.1	-9.0
CCOc1ccccc1NC(=O)CCS(=O)(=O)c1ccc2c(c1)CC(C)N2C(C)=O (configuration not stated)	-1.0	9.6	0.8	-6.8	-5.0	-3.1
Cc1cc(NC(=O)CSc2nc(CCC3CCCC3)nc3ccccc23)no1	.	58.6*	21.0	-4.1	39.5	-1.5
CC(C)c1ccc(-c2noc(C3CCCN(C(=O)c4ccc(F)cc4F)C3)n2)cc1 (configuration not stated)	.	17.7	2.9	27.5	51.6*	18.9
C[C@@H](NC(=O)C[C@@H]1CC[C@H](NC(=O)CN2CCOCC2)[C@@H](CO)O1)c1ccccc1	-25.5	.	.	.	.	.
COc1cccc(C(=O)Nc2ccc3c(c2)C(=O)N(C)[C@@H]2CC[C@@H](CC(=O)NCCCN4CCOCC4)O[C@H]2CO3)c1	5.8	.	.	.	.	.
C[C@@H]1CN([C@@H](C)CO)C(=O)c2cccc(NC(=O)Nc3ccccc3)c2O[C@H]1CN(C)S(=O)(=O)c1ccc(F)cc1	11.1	.	.	.	.	.
OCC1CCCN(C(=S)Nc2ccc(Nc3ccccc3)cc2)C1 (configuration not stated)	-146.5	74.2*	33.6	-26.6	-41.5	-14.6
CN(C)C(=O)[C@H]1[C@H](CO)[C@H]2Cn3c(ccc(C4=CCCC4)c3=O)[C@@H]1N2CC1CCOCC1	9.8	.	.	.	.	.
N#Cc1c(N)n(CCc2ccc(F)cc2)c2nc3ccccc3nc12	.	18.7	20.6	.	62.6*	5.7
CCN1CCN(Cc2ccc(NC(=O)c3cc(NC(=O)C(=O)c4c[nH]c5ccccc45)cc(OC)c3)cc2C(F)(F)F)CC1	-22.6	-0.8	3.4	-4.3	75.5*!	-35.1
CCCCOc1ccc(C2C(=O)N(C3CCCCC3)CC(=O)N2CC2CCCO2)cc1 (configuration not stated)	4.5	-63.1	-54.1*	-7.7	-6.8	-2.8
CCCCNc1c(-c2ccc(OC)c(SC3CCCCC3)c2)nc2ccc(C)cn12	52.0*!	.	.	13.1	59.2*!	24.5
O=C(O)c1ccc(N2C(=O)CC(N3CCN(c4cccc(C(F)(F)F)c4)CC3)C2=O)cc1 (configuration not stated)	1.2	-64.6	-56.0*	-17.4	18.2	4.1
C=CCNc1ncnc2c1[nH]c1ccc(C)cc12	-28.9	62.0*	18.6	-26.4	14.5	0.6
COCC#Cc1cnc2c(c1)C(=O)N([C@@H](C)CO)C[C@@H](C)[C@@H](CN(C)C(=O)Nc1ccccc1F)O2	2.0	.	.	.	.	.
Cc1ccc(N/N=C(\C#N)C(N)=S)cc1C	.	9.7	-1.9	57.6*	62.2*	?
SMILES	LGR2 inh	HSF1 activator	HSF1 inh	TROY signal inh	TWEAK Fn14 block	LMP1 NFkB inh
C#CCOc1ccc(C2C3=C(CC(C)(C)CC3=O)N(CC(=O)O)C3=C2C(=O)CC(C)(C)C3)cc1OC	4.7	60.5*	31.2	12.2	-10.5	-14.8
Cc1cc(C(=O)CSc2ccc(Cl)cc2)cc(C)c1OC(=S)N(C)C	.	4.8	-0.3	79.9*	43.9	-23.6
CCCNC(=O)N1[C@H](CO)[C@H](c2ccccc2C2=CCCC2)[C@@H]1C#N	8.1	.	.	.	.	.
CCCC(=O)NC(c1ccc(Cl)cc1)c1ccc2cccnc2c1O (configuration not stated)	30.9	-46.8	-41.7	17.4	1.0	?
O=[N+]([O-])c1cc(O)c2ncccc2c1	-14.2	-16.8	-15.3	.	.	.
CCOC(=O)CNC(=O)CSc1nc(Cc2ccccc2)nc2ccccc12	.	24.4	16.0	7.0	3.9	-5.6
Cc1ccc(OCC(=O)Nc2ccc3c(c2)nc(CCN2CCCCC2)n3C)cc1	4.1	76.0*	60.9	-22.8	-2.0	12.6
COc1ccc(C(=O)CC(=O)C(=O)Nc2cc(C)ccc2C)cc1	1.8	11.3	3.5	-21.2	0.8	-2.2
Cc1ccnc(NC(=O)c2cccs2)c1	.	22.9	8.7	-42.4	-5.5	-15.5
C[C@@H]1CN([C@H](C)CO)C(=O)c2cc(-c3ccncc3)cnc2O[C@H]1CN(C)Cc1cccnc1	1.4	.	.	.	.	.
COc1ccc(NC(=O)C2CCCN2S(=O)(=O)c2cccc3nsnc23)c(OC)c1 (configuration not stated)	.	20.2	2.5	3.0	70.4*	3.3
O=C1/C(=C/c2cccnc2)SC(=S)N1N1CCOCC1	10.5	23.9	4.7	-10.9	2.0	-3.0
CN1CCN(C(=O)C[C@H]2CC[C@@H](NC(=O)Nc3ccccc3F)[C@@H](CO)O2)CC1	11.9	.	.	.	.	.
CCC(C)Sc1cc(-c2nc3ccc(C)cn3c2NCc2ccccc2)ccc1OC (configuration not stated)	-0.5	-6.2	4.0	24.3	78.2*!	14.4
COc1ccc(CCNC(=O)CSc2ccccc2)cc1OC	-2.9	-19.5	-4.2	-1.7	-1.7	8.1
COc1ccc(C(=O)/C(C#N)=N/Nc2cccc([N+](=O)[O-])c2)cc1	-17.7	-15.1	-9.9	59.3*	60.0*	14.9
COc1ccc(CN(C)C[C@H]2Oc3ccc(NS(C)(=O)=O)cc3CC(=O)N([C@@H](C)CO)C[C@H]2C)cc1	-8.9	.	.	.	.	.
Oc1ccc(/C=N/Nc2cccc3cccnc23)c(O)c1	-44.6	84.9*	57.5	-6.5	-19.6	-15.4
O=C(Nc1ccc([N+](=O)[O-])cc1)Nc1nc(-c2ccc(Cl)s2)cs1	49.4	13.5	-4.2	54.2*	67.1*	54.7*
Cc1cc(N/C=C/C(=O)c2cccs2)ccc1F	-43.7	64.2*	36.6	-30.2	-1.3	-67.0
C[C@@H]1CN([C@@H](C)CO)C(=O)c2cc(NC(=O)C3CCCCC3)ccc2O[C@@H](C)CCCCO[C@H]1CN(C)C(=O)Cc1ccccc1	-13.1	.	.	.	.	.
C=C(c1ccc(O)cc1)c1ccc(O)cc1	.	43.1	43.9	51.5*	41.6	-14.1
O=S1(=O)Nc2c(ccc3cccnc23)-c2ccccc21	.	157.8*	142.1	71.0*	105.2*	7.5
CCS(=O)(=O)Nc1ccc2c(c1)C(=O)N(C)C[C@@H](OC)[C@H](C)CN(C(=O)COC)[C@H](C)CO2	-2.3	.	.	.	.	.
CCCNC(=O)N1CCC2(CC1)CN(C(=O)Nc1ccc(F)cc1)[C@H](CO)c1[nH]c3cc(OC)ccc3c12	-14.9	.	.	.	.	.
Cc1cc(NC(=O)COc2coc(CN3CCN(c4ccccc4F)CC3)cc2=O)no1	-6.4	-80.1	-74.6*	7.0	-9.6	1.1
